Test results published in the supplement of paper PMC10849652.
The full data set covers some 8,800 targets. This sample favours those with a hit. About 0.5% of all pairs of compound and target were hits. Values without a mark were called inactive.

How the values were obtained:
Test in all cases: log2 fold change, soluble protein after heating vs DMSO (PISA); higher = thermal stabilisation; K562 lysate, 10 uM; active = over 0.2 and 3.5 SD of the protein, either way, in both replicates (recomputed)
alvocidib = compound: CN1CC[C@H](c2c(O)cc(O)c3c(=O)cc(-c4ccccc4Cl)oc23)[C@H](O)C1 [alvocidib]
Procedure, shortened: (§1)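 K562 pellets were dounce-homogenised in PBS pH 7.4 containing 1 mM MgCl2, and the crude extract, at 1 mg/mL protein, was exposed to 10 μM compound for 30 min. Aliquots were heated for 3 min across 48°C-58°C, pooled, brought to 0.5% NP-40 at 4°C and spun at 21,000xg for 90 min, with the supernatant taken as soluble protein. TMTpro 16plex LC-MS/MS with equalised channel sums quantified that protein. Values are log-two fold changes in thermal stability relative to solvent controls, taken from duplicates.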

Tubastatin A = compound: CN1CCc2c(c3ccccc3n2Cc2ccc(C(=O)NO)cc2)C1 [Tubastatin A]
Procedure, shortened: as §1

[1] = compound: CNC(=O)C1=CC=CC=C1NC2=NC(=NC=C2Cl)NC3=C(C=C(C=C3)N4CCOCC4)OC
Procedure, shortened: as §1

defactinib = compound: CNC(=O)c1ccc(Nc2ncc(C(F)(F)F)c(NCc3nccnc3N(C)S(C)(=O)=O)n2)cc1 [defactinib]
Procedure, shortened: as §1

[2] = compound: CNc1nc(-c2ccc3c(N)n[nH]c3c2)cc(N2C[C@@H](C(=O)NC3CCCCC3)CC[C@H]2C)n1
Procedure, shortened: as §1

encorafenib = compound: COC(=O)N[C@@H](C)CNc1nccc(-c2cn(C(C)C)nc2-c2cc(Cl)cc(NS(C)(=O)=O)c2F)n1 [encorafenib]
Procedure, shortened: as §1

[3] = compound: COC(=O)[C@H](CCSC)NC(=O)C1=C(C=C(C=C1)NC[C@H](CS)N)C2=CC=CC=C2
Procedure, shortened: as §1

alisertib = compound: COc1cc(Nc2ncc3c(n2)-c2ccc(Cl)cc2C(c2c(F)cccc2OC)=NC3)ccc1C(=O)O [alisertib]
Procedure, shortened: as §1

[4] = compound: COc1cc2nc(-c3cc(F)ccc3O)nc(N[C@@H]3CNC[C@H]3C(C)(C)O)c2cc1OC
Procedure, shortened: as §1

gefitinib = compound: COc1cc2ncnc(Nc3ccc(F)c(Cl)c3)c2cc1OCCCN1CCOCC1 [gefitinib]
Procedure, shortened: as §1

lapatinib = compound: CS(=O)(=O)CCNCc1ccc(-c2ccc3ncnc(Nc4ccc(OCc5cccc(F)c5)c(Cl)c4)c3c2)o1 [lapatinib]
Procedure, shortened: as §1

pictilisib = compound: CS(=O)(=O)N1CCN(Cc2cc3nc(-c4cccc5[nH]ncc45)nc(N4CCOCC4)c3s2)CC1 [pictilisib]
Procedure, shortened: as §1

crizotinib = compound: C[C@@H](Oc1cc(-c2cnn(C3CCNCC3)c2)cnc1N)c1c(Cl)ccc(F)c1Cl [crizotinib]
Procedure, shortened: as §1

[5] = compound: C[C@H](C1=CC=C(C=C1)C(=O)NC2=C3C=CNC3=NC=C2)N
Procedure, shortened: as §1

duvelisib = compound: C[C@H](Nc1ncnc2nc[nH]c12)c1cc2cccc(Cl)c2c(=O)n1-c1ccccc1 [duvelisib]
Procedure, shortened: as §1

gandotinib = compound: Cc1cc(Nc2cc(CN3CCOCC3)c3nc(C)c(Cc4ccc(Cl)cc4F)n3n2)n[nH]1 [gandotinib]
Procedure, shortened: as §1

tozasertib = compound: Cc1cc(Nc2cc(N3CCN(C)CC3)nc(Sc3ccc(NC(=O)C4CC4)cc3)n2)n[nH]1 [tozasertib]
Procedure, shortened: as §1

doramapimod = compound: Cc1ccc(-n2nc(C(C)(C)C)cc2NC(=O)Nc2ccc(OCCN3CCOCC3)c3ccccc23)cc1 [doramapimod]
Procedure, shortened: as §1

bafetinib = compound: Cc1ccc(NC(=O)c2ccc(CN3CC[C@H](N(C)C)C3)c(C(F)(F)F)c2)cc1Nc1nccc(-c2cncnc2)n1 [bafetinib]
Procedure, shortened: as §1

[6] = compound: Cc1cccc(CC(=O)N2CCc3c2ccc(-c2cn(C)c4ncnc(N)c24)c3F)n1
Procedure, shortened: as §1

Chain of UniProt O95801 (O95801 whole entry, looked up): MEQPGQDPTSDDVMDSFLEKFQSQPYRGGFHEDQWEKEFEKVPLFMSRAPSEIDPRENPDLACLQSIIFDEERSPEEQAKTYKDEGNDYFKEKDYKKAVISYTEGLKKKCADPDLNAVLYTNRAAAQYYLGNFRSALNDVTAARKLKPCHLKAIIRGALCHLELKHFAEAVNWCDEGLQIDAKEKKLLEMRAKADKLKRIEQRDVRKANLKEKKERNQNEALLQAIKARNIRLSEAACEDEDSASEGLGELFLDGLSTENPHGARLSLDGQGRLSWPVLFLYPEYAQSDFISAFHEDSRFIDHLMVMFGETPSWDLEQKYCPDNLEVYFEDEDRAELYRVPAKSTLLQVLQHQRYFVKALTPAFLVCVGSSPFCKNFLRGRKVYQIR
Chain of UniProt Q8N0Z6 (Q8N0Z6 whole entry, looked up): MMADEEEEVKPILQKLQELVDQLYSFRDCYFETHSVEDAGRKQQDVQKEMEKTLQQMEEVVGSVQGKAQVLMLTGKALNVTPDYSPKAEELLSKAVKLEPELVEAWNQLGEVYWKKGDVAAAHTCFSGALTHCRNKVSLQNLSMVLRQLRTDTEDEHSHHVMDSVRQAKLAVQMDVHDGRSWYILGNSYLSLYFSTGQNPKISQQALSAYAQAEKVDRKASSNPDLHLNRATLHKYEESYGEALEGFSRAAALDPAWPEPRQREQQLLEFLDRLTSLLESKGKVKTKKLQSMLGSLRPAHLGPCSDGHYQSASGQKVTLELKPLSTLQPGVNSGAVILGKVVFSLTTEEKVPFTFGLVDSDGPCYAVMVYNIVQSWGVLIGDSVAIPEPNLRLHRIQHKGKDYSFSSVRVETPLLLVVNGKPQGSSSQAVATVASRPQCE
Chain of UniProt Q92547 (Q92547 whole entry, looked up): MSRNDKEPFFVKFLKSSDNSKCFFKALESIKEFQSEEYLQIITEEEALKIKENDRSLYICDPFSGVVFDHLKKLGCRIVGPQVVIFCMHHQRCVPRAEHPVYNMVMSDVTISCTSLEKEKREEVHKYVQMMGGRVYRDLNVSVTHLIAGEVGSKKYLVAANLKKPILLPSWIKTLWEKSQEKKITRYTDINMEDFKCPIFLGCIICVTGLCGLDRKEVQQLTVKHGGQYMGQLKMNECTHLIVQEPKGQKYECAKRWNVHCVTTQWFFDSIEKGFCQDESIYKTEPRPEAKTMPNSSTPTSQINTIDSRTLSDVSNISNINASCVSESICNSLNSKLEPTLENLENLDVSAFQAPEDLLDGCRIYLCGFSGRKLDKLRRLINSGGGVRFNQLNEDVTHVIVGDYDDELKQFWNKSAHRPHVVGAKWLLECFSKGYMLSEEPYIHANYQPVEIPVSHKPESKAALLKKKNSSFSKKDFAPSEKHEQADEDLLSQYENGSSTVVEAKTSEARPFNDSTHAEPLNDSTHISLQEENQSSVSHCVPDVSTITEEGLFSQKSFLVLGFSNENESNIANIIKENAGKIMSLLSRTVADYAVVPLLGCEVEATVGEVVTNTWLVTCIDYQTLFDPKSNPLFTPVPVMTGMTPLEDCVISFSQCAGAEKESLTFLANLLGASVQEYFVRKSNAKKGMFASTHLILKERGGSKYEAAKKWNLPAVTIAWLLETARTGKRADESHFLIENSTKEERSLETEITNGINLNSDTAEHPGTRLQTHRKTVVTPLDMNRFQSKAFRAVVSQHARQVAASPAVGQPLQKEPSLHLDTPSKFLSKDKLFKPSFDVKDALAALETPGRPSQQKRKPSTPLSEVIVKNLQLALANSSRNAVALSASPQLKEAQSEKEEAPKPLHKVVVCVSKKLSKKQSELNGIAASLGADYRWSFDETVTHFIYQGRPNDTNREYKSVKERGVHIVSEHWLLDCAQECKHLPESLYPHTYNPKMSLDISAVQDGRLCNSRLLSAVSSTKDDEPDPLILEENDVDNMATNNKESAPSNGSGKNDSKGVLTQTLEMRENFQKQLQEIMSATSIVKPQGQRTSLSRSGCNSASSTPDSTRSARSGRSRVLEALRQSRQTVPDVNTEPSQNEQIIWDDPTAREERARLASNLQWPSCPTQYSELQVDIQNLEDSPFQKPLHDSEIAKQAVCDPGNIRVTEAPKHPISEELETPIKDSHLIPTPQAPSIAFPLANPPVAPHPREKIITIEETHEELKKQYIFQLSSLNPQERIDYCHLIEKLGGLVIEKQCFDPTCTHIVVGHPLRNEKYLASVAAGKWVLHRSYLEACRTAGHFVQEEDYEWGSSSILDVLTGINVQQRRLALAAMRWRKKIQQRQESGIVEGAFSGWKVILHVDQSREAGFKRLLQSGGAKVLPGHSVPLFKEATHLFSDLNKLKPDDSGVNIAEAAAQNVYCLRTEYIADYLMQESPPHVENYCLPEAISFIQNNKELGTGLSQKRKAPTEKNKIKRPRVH
Chain of UniProt P68363 (P68363 whole entry, looked up): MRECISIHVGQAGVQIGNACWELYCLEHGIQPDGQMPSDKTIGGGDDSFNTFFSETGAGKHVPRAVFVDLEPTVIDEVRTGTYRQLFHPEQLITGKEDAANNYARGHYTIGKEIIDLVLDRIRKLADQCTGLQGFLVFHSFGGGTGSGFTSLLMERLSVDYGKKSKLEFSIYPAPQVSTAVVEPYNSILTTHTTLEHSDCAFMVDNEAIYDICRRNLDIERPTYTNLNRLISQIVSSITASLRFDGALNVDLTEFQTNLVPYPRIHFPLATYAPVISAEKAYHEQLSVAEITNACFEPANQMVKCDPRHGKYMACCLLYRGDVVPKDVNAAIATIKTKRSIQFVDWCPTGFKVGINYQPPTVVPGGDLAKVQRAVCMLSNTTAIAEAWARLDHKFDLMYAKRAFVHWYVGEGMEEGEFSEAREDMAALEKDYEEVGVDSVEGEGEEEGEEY
Chain of UniProt Q15628 (Q15628 whole entry, looked up): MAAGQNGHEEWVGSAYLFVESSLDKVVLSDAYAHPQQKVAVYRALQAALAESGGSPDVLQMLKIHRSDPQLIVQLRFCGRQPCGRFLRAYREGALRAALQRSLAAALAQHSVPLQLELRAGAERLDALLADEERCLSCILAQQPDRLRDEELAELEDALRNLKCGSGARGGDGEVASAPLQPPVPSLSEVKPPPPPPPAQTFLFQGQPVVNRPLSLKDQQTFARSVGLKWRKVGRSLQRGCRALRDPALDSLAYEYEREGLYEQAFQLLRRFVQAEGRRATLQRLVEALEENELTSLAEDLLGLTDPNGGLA
Chain of UniProt P04818 (P04818 whole entry, looked up): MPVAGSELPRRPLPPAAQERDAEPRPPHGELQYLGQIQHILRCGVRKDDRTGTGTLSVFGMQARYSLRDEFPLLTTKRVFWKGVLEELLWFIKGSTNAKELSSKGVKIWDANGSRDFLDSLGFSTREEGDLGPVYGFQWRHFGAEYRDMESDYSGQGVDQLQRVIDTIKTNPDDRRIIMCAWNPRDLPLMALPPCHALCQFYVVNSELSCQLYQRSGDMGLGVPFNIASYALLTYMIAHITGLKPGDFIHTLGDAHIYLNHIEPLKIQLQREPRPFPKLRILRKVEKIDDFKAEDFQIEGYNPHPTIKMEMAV
Chain of UniProt Q9H7E2 (Q9H7E2 whole entry, looked up): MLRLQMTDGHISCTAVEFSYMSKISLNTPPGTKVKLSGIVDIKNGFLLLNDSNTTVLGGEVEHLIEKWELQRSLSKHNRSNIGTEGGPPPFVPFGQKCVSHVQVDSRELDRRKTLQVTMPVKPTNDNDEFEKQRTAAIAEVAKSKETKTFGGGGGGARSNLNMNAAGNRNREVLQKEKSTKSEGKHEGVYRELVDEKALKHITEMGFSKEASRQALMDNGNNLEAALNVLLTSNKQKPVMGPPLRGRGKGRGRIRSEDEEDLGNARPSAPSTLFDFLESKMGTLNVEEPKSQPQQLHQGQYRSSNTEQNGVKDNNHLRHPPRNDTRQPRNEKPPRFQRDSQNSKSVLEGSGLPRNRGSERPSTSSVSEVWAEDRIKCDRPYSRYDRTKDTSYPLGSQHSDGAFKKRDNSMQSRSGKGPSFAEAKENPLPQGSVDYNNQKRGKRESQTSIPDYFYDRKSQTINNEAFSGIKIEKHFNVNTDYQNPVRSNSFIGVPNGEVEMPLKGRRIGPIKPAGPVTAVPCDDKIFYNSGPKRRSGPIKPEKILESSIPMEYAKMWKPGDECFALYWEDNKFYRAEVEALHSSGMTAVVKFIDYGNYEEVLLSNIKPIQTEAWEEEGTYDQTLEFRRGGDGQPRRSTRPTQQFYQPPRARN
Chain of UniProt Q969Z0 (Q969Z0 whole entry, looked up): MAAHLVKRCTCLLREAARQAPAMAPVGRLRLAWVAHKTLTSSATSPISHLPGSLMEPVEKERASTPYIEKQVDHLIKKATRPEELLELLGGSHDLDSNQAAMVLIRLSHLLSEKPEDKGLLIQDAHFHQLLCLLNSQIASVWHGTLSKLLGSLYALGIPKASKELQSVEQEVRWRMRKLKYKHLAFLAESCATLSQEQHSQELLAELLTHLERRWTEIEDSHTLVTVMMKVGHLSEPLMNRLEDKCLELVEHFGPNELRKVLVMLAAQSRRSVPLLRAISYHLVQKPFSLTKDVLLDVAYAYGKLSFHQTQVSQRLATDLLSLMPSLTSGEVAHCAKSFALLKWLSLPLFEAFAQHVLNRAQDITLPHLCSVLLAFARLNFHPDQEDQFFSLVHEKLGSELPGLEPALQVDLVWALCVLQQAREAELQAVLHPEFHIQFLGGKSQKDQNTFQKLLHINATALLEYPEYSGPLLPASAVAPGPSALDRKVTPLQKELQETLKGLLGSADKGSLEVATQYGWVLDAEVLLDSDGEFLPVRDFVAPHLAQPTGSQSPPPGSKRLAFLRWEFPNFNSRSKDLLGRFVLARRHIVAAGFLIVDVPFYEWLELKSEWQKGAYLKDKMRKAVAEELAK

Target | log2 fold change (alvocidib) | log2 fold change (Tubastatin A) | log2 fold change [1] | log2 fold change (defactinib) | log2 fold change [2] | log2 fold change (encorafenib) | log2 fold change [3] | log2 fold change (alisertib) | log2 fold change [4] | log2 fold change (gefitinib) | log2 fold change (lapatinib) | log2 fold change (pictilisib) | log2 fold change (crizotinib) | log2 fold change [5] | log2 fold change (duvelisib) | log2 fold change (gandotinib) | log2 fold change (tozasertib) | log2 fold change (doramapimod) | log2 fold change (bafetinib) | log2 fold change [6]
TUBA1B (UniProt P68363) | -0.027 | -0.056 | 0.019 | -0.03 | 0.003 | -0.004 | 0.085 | 0.026 | -0.004 | 0.013 | 0.004 | 0.001 | -0.039 | -0.015 | -0.011 | 0.022 | -0.011 | 0.023 | -0.025 | 0.002
TLK2 isoform 2 (UniProt Q86UE8) | -0.027 | -0.07 | -0.03 | 0.117 | -0.071 | 0.046 | -0.063 | -0.01 | 0.041 | -0.004 | -0.041 | 0.112 | -0.029 | -0.115 | -0.042 | 0.351 (active) | 0.126 | 0.006 | 0.004 | 0.049
TTC4 (UniProt O95801) | -0.012 | -0.183 | 0.078 | 0.004 | 0.003 | 0.021 | -0.005 | 0.008 | -0.017 | -0.003 | 0.006 | 0.025 | -0.073 | -0.059 | -0.001 | 0.035 | 0.009 | 0.014 | -0.001 | 0.026
TBRG4 (UniProt Q969Z0) | 0.017 | -0.089 | 0.007 | 0.071 | -0.018 | 0.01 | -0.013 | 0.037 | -0.008 | -0.015 | -0.021 | -0.039 | -0.031 | 0.08 | 0.006 | -0.269 (active) | 0.038 | -0.012 | -0.029 | -0.021
TTC5 (UniProt Q8N0Z6) | -0.006 | -0.092 | -0.017 | -0.017 | -0.02 | -0.021 | 0.057 | -0.036 | -0.01 | 0.091 | 0.039 | -0.021 | -0.053 | -0.064 | 0.032 | -0.048 | 0.076 | 0.007 | -0.052 | 0.04
TUBA4A (UniProt P68366) | 0.003 | -0.068 | 0.049 | 0.014 | -0.001 | -0.039 | 0.125 | 0.027 | 0.032 | 0.007 | -0.02 | 0.012 | -0.048 | -0.066 | 0.034 | 0.121 | 0.011 | 0.045 | -0.028 | 0.035
TDRD3 isoform 3 (UniProt Q9H7E2) | 0.043 | -0.08 | 0.025 | 0.033 | 0.097 | -0.006 | -0.029 | -0.084 | -0.042 | 0.297 | 0.005 | -0.038 | 0.024 | 0.127 | -0.02 | -0.068 | 0.034 | -0.151 | 0.093 | 0.01
TRADD (UniProt Q15628) | -0.029 | -0.066 | 0.021 | -0.092 | 0.021 | -0.012 | -0.241 | 0.009 | 0.004 | -0.03 | -0.015 | -0.011 | -0.003 | -0.022 | -0.081 | -0.03 | -0.011 | -0.022 | -0.034 | 0.035
TUBB2A (UniProt Q13885) | -0.007 | -0.062 | -0.021 | 0.006 | -0.008 | 0.01 | 0.071 | -0.005 | -0.001 | -0.006 | 0.009 | 0.011 | -0.049 | -0.016 | -0.012 | 0.028 | -0.011 | 0.004 | 0.026 | -0.005
UBR4 (UniProt Q5T4S7) | 0.009 | -0.06 | 0.006 | 0.006 | -0.034 | 0.003 | 0.018 | 0.001 | 0.001 | -0.029 | -0.023 | -0.015 | -0.038 | -0.017 | -0.001 | -0.08 | 0 | 0.01 | -0.038 | 0.037
TYMS (UniProt P04818) | 0.015 | -0.023 | 0.017 | 0.002 | -0.018 | 0.013 | -0.006 | 0.021 | 0.006 | -0.024 | -0.007 | -0.017 | 0.002 | 0.003 | 0.018 | 0.058 | 0.011 | -0.019 | -0.005 | -0.017
TRIM33 isoform 2 (UniProt Q9UPN9) | -0.029 | -0.131 | 0.016 | -0.001 | -0.006 | 0.006 | 0.052 | -0.003 | 0.046 | 0.005 | -0.034 | 0.008 | -0.015 | -0.07 | -0.002 | -0.023 | 0.011 | 0.021 | -0.038 | 0.056
TOPBP1 (UniProt Q92547) | 0.024 | -0.067 | 0.033 | 0.047 | 0.01 | -0.024 | 0.108 | -0.039 | 0.034 | 0.008 | 0.095 | -0.037 | 0.023 | 0.206 | -0.03 | -0.048 | -0.066 | 0.056 | -0.076 | -0.017
